In PubChem BioAssay (NCI):
This is part of a sample that, as a whole, favours compounds with a hit. Of some 83,000 tested, about 20% had one in any assay.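 Single-concentration screen, 48 h exposure, 96-well plates. Endpoint: percent growth. Below 10 = active.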 A number with no mark means an inactive call. Activity calls are given as the source filed them.

Tests used:
Assay in all cases: NCI-60 one-dose screen, 48 h (100 = growth as untreated, 0 = no growth, -100 = all killed)
Conditions in all cases: 10 µM
RPMI-8226 leukemia = tested on: RPMI-8226 leukemia
OVCAR-8 ovarian = tested on: OVCAR-8 ovarian
OVCAR-5 ovarian = tested on: OVCAR-5 ovarian
OVCAR-4 ovarian = tested on: OVCAR-4 ovarian
SK-OV-3 ovarian = tested on: SK-OV-3 ovarian
IGROV1 ovarian = tested on: IGROV1 ovarian
OVCAR-3 ovarian = tested on: OVCAR-3 ovarian
HS 578T breast = tested on: HS 578T breast
NCI/ADR-RES ovarian = tested on: NCI/ADR-RES ovarian

| SMILES | growth (RPMI-8226 leukemia) | growth (OVCAR-8 ovarian) | growth (OVCAR-5 ovarian) | growth (OVCAR-4 ovarian) | growth (SK-OV-3 ovarian) | growth (IGROV1 ovarian) | growth (OVCAR-3 ovarian) | growth (HS 578T breast) | growth (NCI/ADR-RES ovarian) |
| --- | --- | --- | --- | --- | --- | --- | --- | --- | --- |
| COc1cc(/C=C/C(=O)c2ccccc2)cc(OC)c1OC | 24.3% | 59.8% | 66.6% | 65% | 79% | 98.6% | 59% | 106% | 43.1% |
| CCCNC(=O)c1ccc(S(N)(=O)=O)cc1 | 96.9% | 122% | 89.7% | 84.3% | 105% | 135% | 113% | – | 99.5% |
| O=C(NCc1ccco1)Nc1c(Cl)cc(Cl)cc1Cl | 100% | 101% | 97.7% | 88.4% | 103% | 105% | 112% | 109% | 101% |
| Cc1cc2nc(CC(=O)c3ccccc3)c(=O)[nH]c2cc1C | 103% | 94.7% | 116% | 102% | 102% | 91.9% | 109% | 73.8% | 94.6% |
| COc1cccc(COC(=O)Nc2ccccc2)c1OC | 90.1% | 96.9% | 105% | 117% | 111% | 101% | 111% | 115% | 105% |
| O=C(O)/C=C/C(=O)NCc1ccccc1 | 94.7% | 108% | 107% | 107% | 112% | 98.4% | 109% | 113% | 102% |
| CCCCCCCCCCCCCC(=O)Oc1ccc[nH]c1=O | 95.7% | 94.9% | 97.1% | 102% | 88.8% | 97.8% | 103% | 98.1% | 99.8% |
| O=C(Cc1nc2ccc([N+](=O)[O-])cc2nc1CC(=O)c1ccccc1)c1ccccc1 | 42.9% | 50% | 89.6% | 34.3% | 103% | 79.2% | 60.1% | 51.6% | 29.8% |
| COc1cc2cc(OC(C)=O)c3cc4c(cc3c2c(OC)c1OC)OCO4 | 97.4% | 102% | 92.3% | 111% | 103% | 107% | 101% | 91.4% | 95.7% |
| Cc1ccc(C)n1-c1ccsc1C(=O)NNC(=O)C(Cl)Cl | 107% | 106% | 112% | 96.9% | 95.7% | 108% | 107% | 100% | 102% |
| CCOC(=O)c1cc(/C=C/c2cccc(Cl)c2)on1 | 4.16% (active) | 99.5% | 101% | 83.7% | 111% | 93.9% | 99.1% | 76.4% | 91% |
| O=C(NCCNC(=O)c1ccc(Cl)cc1Cl)c1ccc(Cl)cc1Cl | 97.8% | 94.7% | 119% | 104% | 98.7% | 100% | 111% | 107% | 97.6% |
| CCOC(=O)C(C#N)Cc1ccccc1 (centres undefined) | 101% | 115% | 103% | 114% | 123% | 114% | 117% | 112% | 117% |
| CCOC(=O)c1cc(/C=C/c2ccc(Cl)cc2Cl)on1 | 2.84% (active) | 24.1% | 58.8% | 76% | 104% | 82.2% | 24.4% | 71.8% | -34.9% (active) |
| O=C(NC1CCCCC1)OCc1c(COC(=O)NC2CCCCC2)c(-c2ccc(Cl)c(Cl)c2)n2c1CCC2 | 40% | 35% | 19% | 11.5% | 12.4% | -42.4% (active) | 31.2% | 39.7% | 25.2% |
